GPR151 ag: human GPR151 activation; 1% of 650,000 active; PathHunter beta-arrestin GPR151 cells, luminescence; AID 1508602; activation, % at 11.2 µM; in the data active = activation above about 4.9%;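 note: 0% = median of compound wells and 100% = cells with positive control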
MITF inh: inhibitors of human MITF. AlphaScreen MITF homodimerization, bead proximity signal. inhibition, % at 2.6 µM. 0.91% of 650,000 active. AID 1259374; in the data active = inhibition above about 50%;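 note: 0% = vehicle wells with protein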
FBW7 activator: human FBW7 E3 ligase activation, primary screen; AlphaScreen FBW7–phospho-cyclin E peptide binding, activator screen; Q969H0; 0.13% of 650,000 active; normalized activity (activation), % at 26.1 µM; in the data active = normalized activity above about 1.9%;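 note: purified mutant Fbw7 with reduced substrate affinity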
Target sequence (Q969H0 whole entry, looked up): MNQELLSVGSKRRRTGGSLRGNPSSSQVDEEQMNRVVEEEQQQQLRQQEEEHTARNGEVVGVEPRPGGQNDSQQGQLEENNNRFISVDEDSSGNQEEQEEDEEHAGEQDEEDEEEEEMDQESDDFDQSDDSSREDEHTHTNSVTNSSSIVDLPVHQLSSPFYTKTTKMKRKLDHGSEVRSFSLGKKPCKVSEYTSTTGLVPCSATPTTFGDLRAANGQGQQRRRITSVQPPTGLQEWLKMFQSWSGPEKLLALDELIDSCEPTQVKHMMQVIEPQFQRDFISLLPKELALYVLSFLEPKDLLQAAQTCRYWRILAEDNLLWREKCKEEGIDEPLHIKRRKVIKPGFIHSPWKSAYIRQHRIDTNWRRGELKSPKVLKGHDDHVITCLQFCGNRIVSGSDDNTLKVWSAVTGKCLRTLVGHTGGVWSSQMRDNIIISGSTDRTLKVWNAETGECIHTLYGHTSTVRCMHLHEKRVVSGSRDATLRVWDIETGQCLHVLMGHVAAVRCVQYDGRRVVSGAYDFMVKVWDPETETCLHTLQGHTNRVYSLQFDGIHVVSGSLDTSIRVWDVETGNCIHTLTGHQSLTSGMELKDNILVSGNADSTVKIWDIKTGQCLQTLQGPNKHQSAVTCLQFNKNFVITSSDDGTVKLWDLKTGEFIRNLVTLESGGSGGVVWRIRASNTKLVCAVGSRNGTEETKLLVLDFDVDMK
TEAD-YAP block: TEAD-YAP interaction inhibition. HEK-TIYL cells, TEAD-Gal4/YAP UAS-luciferase luminescence. inhibition, % at 9.12 µM. 1.4% of 640,000 active. AID 1259422; in the data active = inhibition above about 32%;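 note: 0% = median of test compound wells and 100% = reference inhibitor wells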
MITF inh conf: confirmation of human MITF inhibitors; shares compounds with MITF inh; AID 1259372; AlphaScreen MITF homodimerization, biotin/His-MITF beads; inhibition, % at 2.6 µM; 16% of 4,700 active;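 active = inhibition above a cutoff derived from the DMSO control wells, cut at about 28% in these data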;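 note: 0% = MITF dimer wells with DMSO only; inhibitors lower the bead chemiluminescence by keeping MITF from dimerizing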
AS interf DR: AlphaScreen optical interference, dose response counter-screen; shares compounds with MITF inh; AlphaScreen optical interference counterscreen, cell-free; IC50, µM; 6% of 480 active; AID 1259373; call rule not given here
AlphaScreen intf2: optically interferes with AlphaScreen signal; shares compounds with MITF inh; AID 1259376; 7.6% of 4,700 active; inhibition, % at 2.6 µM; LysRS AlphaScreen counterscreen, signal interference, triplicate;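 active = inhibition above a cutoff derived from the DMSO control wells, cut at about 30% in these data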
* = called active by the depositor; · = not tested or not shown; ! = not confirmed by another sample. Compounds with a hit are over-represented: about 3.4% of the library has one in this group of screens.

SMILES | GPR151 ag | MITF inh | FBW7 activator | TEAD-YAP block | MITF inh conf | AlphaScreen intf2 | others
CCCOc1ccc(C2Oc3ccc(Br)cc3C3CC(c4ccc(Cl)cc4)=NN32)cc1 (configuration not stated) | -1.6 | 74.4* | -0.1 | -28.5 | 5.3 | 15.1
CC1CC(=O)Nc2ccccc2N1C(=O)c1ccccc1F (configuration not stated) | -0.8 | 14.9 | 0.8 | 2.1 | · | ·
O=C(COC(=O)c1ccc(Br)o1)c1cccc(S(=O)(=O)N2CCOCC2)c1 | -2.0 | -8.8 | -0.1 | 2.6 | · | ·
O=C(O)c1cccc(N/N=C/c2cccc3ccccc23)c1 | 0.9 | 7.2 | -0.1 | 10.9 | · | ·
Cc1ccc2nc(-c3cccc(NC(=S)NC(=O)c4ccco4)c3)oc2c1 | -1.8 | -5.7 | 0.1 | -53.7 | · | ·
CC[n+]1ccccc1/C=C/N(C(C)=O)c1ccccc1 | -0.2 | 10.2 | 0.5 | -9.2 | · | ·
O=C(Nc1nc2ccc(Cl)cc2s1)c1cccc2ccccc12 | -0.4 | 15.4 | 0.1 | -3.6 | · | ·
Clc1ccc(CN2CCN(Cc3c[nH]c4ccccc34)CC2)cc1 | -1.1 | 74.7* | -0.3 | -9.2 | 84.0* | 9.4 | AS interf DR=>5.86
CC(Oc1ccc(O)cc1)(P(=O)(O)O)P(=O)(O)O | 2.4 | 96.6* | 1.4 | · | 96.0* | 15.8 | AS interf DR=>6.48
CSc1ccc(CN2CCN(Cc3cccc4ccccc34)CC2)cc1 | 0.6 | 74.4* | -0.1 | -7.8 | 14.2 | 19.8
Cn1cc(CNc2nncc(-c3ccc(Cl)cc3)n2)cn1 | 1.4 | 5.9 | 0.0 | 0.5 | · | ·
COc1ccc(C(=O)N(C)CCc2ccccn2)cc1 | 4.1 | 71.4* | 0.5 | -3.7 | 3.8 | 1.7
CC1NC(=S)N(c2ccc(C(C)C)cc2)C1=O (configuration not stated) | -0.5 | 4.6 | 0.3 | -27.7 | · | ·
Cc1ccc(NC(=O)c2sc3nc4c(c(-c5ccco5)c3c2N)CCCC4)cc1 | 0.7 | 51.2* | 0.2 | -4.9 | -14.4 | -3.3
O=C(Nc1ccc2c3c(cccc13)CC2)c1cc(I)ccc1Cl | -0.9 | -12.6 | 0.1 | 16.9 | · | ·
Cc1ccc(C(=O)Nc2ccc(S(=O)(=O)c3ccc(NC(=O)c4ccc(C)c(C)c4)cc3)cc2)cc1C | -2.5 | 20.8 | 0.3 | -3.6 | · | ·
COc1ccc(Nc2cc(C)nc3ccc(OC)cc23)cc1 | -0.6 | -0.9 | -0.1 | 9.7 | · | ·
CCOc1ccc(NC(=O)C2CCN(C(=O)N3CC(C)Oc4ccccc43)CC2)cc1 (configuration not stated) | -0.8 | 0.1 | 0.3 | 13.2 | · | ·
O=C(NC1CCN(C(=O)CN2CCOCC2)CC1)c1ccccc1F | -0.6 | 69.1* | 0.7 | -0.8 | -11.9 | -10.7
Cc1ccc(/C=C2/SC(=S)N(C(C(=O)O)c3ccccc3)C2=O)o1 (configuration not stated) | -0.7 | 33.5 | -1.1 | 4.3 | · | ·
O=C(c1ccc([N+](=O)[O-])cc1)N1CCSC1c1ccc([N+](=O)[O-])cc1 (configuration not stated) | 1.5 | 12.5 | 0.1 | -2.6 | · | ·
S=c1oc(COc2ccccc2Cl)nn1CN1CCOCC1 | -1.6 | 1.4 | -0.1 | -2.2 | · | ·
CC1(C)C2CC=C(CN3CCN(Cc4ccc5c(c4)OCO5)CC3)C1C2 (configuration not stated) | 0.5 | 64.3* | 0.2 | 7.2 | -2.6 | 4.0
NNC(=O)C(=O)NNc1ccccn1 | 1.6 | 69.5* | -0.1 | -2.7 | 74.2* | 100.6*
Cc1ccc(C2CC(C(F)(F)F)n3nc(C(=O)Nc4cccc(Cl)c4Cl)cc3N2)cc1 (configuration not stated) | 1.5 | 24.2 | 0.0 | 7.8 | · | ·
SMILES | GPR151 ag | MITF inh | FBW7 activator | TEAD-YAP block | MITF inh conf | AlphaScreen intf2 | others
CC1(C)CC(=O)C2=C(C1)OC1=C(C(=O)CC(C)(C)C1)C2c1cc(C(C)(C)C)c(O)c(C(C)(C)C)c1 | 0.9 | 7.8 | 0.2 | -0.3 | · | ·
CCC1CN(CC(=O)NC2C3CC4CC(C3)CC2C4)Cc2cc(OC)ccc2O1 (configuration not stated) | 1.4 | 59.8* | 0.1 | -4.5 | -1.1 | 6.3
CC1=NC(=S)C2C(=O)O/C(=C/c3ccc(-c4cccc([N+](=O)[O-])c4)o3)C2=C1 (configuration not stated) | -0.8 | 53.3* | -0.1 | -4.6 | 34.0* | 23.8
CCOc1ccc(CN2CCC(N3CCCC(C)C3)CC2)cc1 (configuration not stated) | 0.0 | 52.7* | -0.1 | -2.7 | 1.4 | -0.2
O=C(NC1CCN(S(=O)(=O)c2ccccc2C(F)(F)F)CC1)c1ccco1 | 0.3 | 77.5* | 0.1 | 1.4 | 6.8 | 9.8
O=c1c2c(nc3cc(-c4cccs4)[nH]n13)CCS2 | -2.2 | 6.4 | -0.2 | -42.6 | · | ·
CCN(CC)S(=O)(=O)c1ccc(OC)c(NS(=O)(=O)c2ccccc2[N+](=O)[O-])c1 | 1.5 | -16.5 | -0.1 | -11.2 | · | ·
O=[N+]([O-])c1cc(CN2CCN(c3cccc(C(F)(F)F)c3)CC2)c(O)c2ncccc12 | -0.6 | 18.6 | 0.0 | 20.3 | · | ·
c1ccc(-c2cc(N3CCOCC3)nc(-c3ccccn3)n2)cc1 | 3.3 | 76.9* | -0.2 | 17.8 | 12.0 | 11.1
N[C@@H](C(=O)N[C@@H]1C(=O)N2C(C(=O)O)=C(CSC3CNNN3)CS[C@H]12)c1ccc(O)cc1 (some centres not stated) (tested in a mixture with another compound) | 1.8 | 63.0* | -0.1 | -0.7 | 72.5* | 28.9 | AS interf DR=0.668*
CCOC(=O)c1c(-c2ccccc2)csc1NC(O)(C(=O)OC)C(F)(F)F (configuration not stated) | 1.7 | 0.8 | -0.1 | -8.0 | · | ·
Cc1nc(C)n(-c2ccc(Nc3cc(-c4nn(CCc5ccccc5)cc4-c4ccccc4)ccn3)cc2)n1 | -0.1 | 0.7 | -0.4 | 9.0 | · | ·
CCn1c2ccccc2c2cc(CN3CCN(Cc4ccccc4C(F)(F)F)CC3)ccc21 | -1.7 | 70.0* | -0.1 | 4.5 | 14.5 | 17.4
C/C=C/c1ccc(OCCN2CC(C)OC(C)C2)c(OC)c1 (configuration not stated) | -2.6 | 64.3* | -0.2 | 10.7 | -2.6 | 5.6
CCc1nc(-c2ccccc2)c2ccccn12 | 2.0 | 55.5* | 0.0 | 2.3 | 9.3 | 13.7
CCC(C)N1CCN(CC2CC3C=CC2C3)CC1 (configuration not stated) | 0.3 | 72.8* | 0.1 | -7.6 | -3.2 | 0.9
CCOC(=O)/C(Br)=N\Nc1ccc(C)cc1 | 0.2 | 83.9* | -0.1 | -1.5 | 19.4 | 17.5
CCc1ccccc1Nc1nc(-c2cccc(NC(C)=O)c2)cs1 | 4.6 | 53.5* | -0.1 | -1.8 | 7.2 | 14.5
COc1ccc(Cc2nnc(N/N=C/c3c(CO)cnc(C)c3O)[nH]c2=O)cc1OC | -0.2 | 111.5* | -0.7 | 4.1 | 107.3* | 99.9*
COc1ccc(-c2ccc(/C=N/Nc3nc4ccccc4[nH]3)o2)c([N+](=O)[O-])c1 | -0.4 | -0.3 | -0.5 | -17.8 | · | ·
CCNCC(=O)c1[nH]c(C)c(C(C)=O)c1C | -0.1 | 51.4* | -0.4 | 6.4 | -3.9 | -3.5
Cc1ncc2c(c1CNC(=O)CN1CCCCC1)CCN(C(=O)C(=O)c1ccccc1)C2 | 0.1 | 16.6 | 0.3 | -1.4 | · | ·

Source: PubChem
